Assay outcomes from PubChem BioAssay.
An excerpt weighted towards active compounds, which were near 0.85% of everything screened.
Glioma ERSR ind – induces the endoplasmic reticulum stress response in human glioma cells; U87-MG GRP78 promoter luciferase reporter, 16 h; Potency, µM, for inactives: at the top dose activation, most hits filed as activators; 0.02% of 420,000 active; AID 602332; also: potency is read from the fitted curve at half-maximal effect; series mostly up to about 76 µM; % of control where 0% means no effect; nearly all actives have a fitted effect of over 35% in size
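ERSR induction read as luciferase luminescence (Bright-Glo, 10 min at room temperature) in stably transfected human U87-MG glioma cells exposed to compounds for 16 h, using GRP78 as sensor.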
CCT modulator – modulators of cytosolic chaperonin (CCT/TRiC) activity; 0.3% of 360,000 active; purified chaperonin ATPase assay, HTRF ADP detection, 30 min; activity change, % (no concentration beside the values), hits read low; in the data active = activity change below about -30%; also: % is scaled to controls: 0 for no effect and ±100 for the full control effect
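TRiC (40 or 20 nM final, by batch activity) in 30 mM Tris pH 7.4, 100 mM KCl, 5 mM MgCl2, 1 mM DTT was treated with compound at 76 uM single dose, then 10 uM ATP, 30 min at 37 °C. ADP was read by HTRF Transcreener.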
GLS inh – inhibitors of human glutaminase (GLS); O94925; GLS enzymatic activity, qHTS titration; Potency, µM (highest dose often 45.5 µM), without a hit: top-dose activity change, negative = inhibition, most hits filed as inhibitors; 0.21% of 410,000 active; AID 624170; also: potency is read from the fitted curve at half-maximal effect; % is scaled to controls: 0 for no effect and ±100 for the full control effect
Target sequence (O94925 whole entry, looked up): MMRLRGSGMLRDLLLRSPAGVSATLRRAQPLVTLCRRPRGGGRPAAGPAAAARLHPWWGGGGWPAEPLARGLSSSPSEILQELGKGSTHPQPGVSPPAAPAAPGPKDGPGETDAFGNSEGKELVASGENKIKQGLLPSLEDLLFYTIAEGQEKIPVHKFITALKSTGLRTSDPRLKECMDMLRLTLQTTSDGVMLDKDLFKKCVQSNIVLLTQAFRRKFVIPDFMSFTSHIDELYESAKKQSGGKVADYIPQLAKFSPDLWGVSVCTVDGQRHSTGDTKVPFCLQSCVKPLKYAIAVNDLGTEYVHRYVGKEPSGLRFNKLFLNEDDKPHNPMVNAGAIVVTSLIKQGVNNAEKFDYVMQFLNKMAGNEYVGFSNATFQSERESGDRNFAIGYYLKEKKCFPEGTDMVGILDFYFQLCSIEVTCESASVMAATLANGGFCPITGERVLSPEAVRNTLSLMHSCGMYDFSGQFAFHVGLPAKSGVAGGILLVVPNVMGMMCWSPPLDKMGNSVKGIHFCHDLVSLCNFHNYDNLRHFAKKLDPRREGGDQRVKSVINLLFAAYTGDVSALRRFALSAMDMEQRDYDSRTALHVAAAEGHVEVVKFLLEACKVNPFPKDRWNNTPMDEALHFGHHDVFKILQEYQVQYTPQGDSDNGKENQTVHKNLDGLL
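Coupled fluorescence readout: glutamate oxidase/HRP/Amplex Red detect glutamate formed by hKGA from L-glutamine (1 mM solution added). Buffer 45 mM KH2PO4 pH 8.2, 0.02% Tween-20; reads at t0 and 30 min RT.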
IDH1 R132H inh – inhibitors of human mutant IDH1 R132H. Potency, µM (titrated, usually from 76.6 µM), for the others: at the top dose activity change, negative = inhibition, actives largely listed as inhibitors. IDH1-R132H enzyme, NADPH consumption, diaphorase/resazurin fluorescence. 0.093% of 390,000 active. AID 602179; also: potency is read from the fitted curve at half-maximal effect; % is scaled to controls: 0 for no effect and ±100 for the full control effect; nearly all actives have a fitted effect of over 65% in size
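IDH1-R132H (0.5 ug/mL dispensed) in pH 7.5 Tris buffer was preincubated 30 min with compound, then given a substrate mix of 0.016 mM NADPH and 2 mM alpha-KG for 80 min at room temperature; remaining NADPH was read by diaphorase/resazurin fluorescence.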
pAkt inh – inhibitors of Akt phosphorylation; Neuro2A IGF-stimulated pAkt S473 HTRF, 20 min; hits give low values; activity change, % for hits at 50 µM; 0.32% of 360,000 active; in the data active = activity change below about -80%; inconclusive = mostly about -51% to -80%; also: % is scaled to controls: 0 for no effect and ±100 for the full control effect
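Neuro2A cells in DMEM with 0.5% FBS, overnight at 37 deg C, given compound at single 50 µM final, then IGF (6 nM final) for 20 min at 37 deg C. Lysed; phospho-Akt Ser473 by HTRF after 24 h, 665/615 ratio.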
MmCpn inh – inhibitors of Methanococcus maripaludis chaperonin TRiC (MmCpn). purified Mm-Cpn ATPase, ADP Transcreener TR-FRET. Potency, µM (top dose mostly 76.9 µM), without a hit: at the top dose activity, negative = inhibition, most hits filed as inhibitors. 0.031% of 330,000 active; also: potency is read from the fitted curve at half-maximal effect; % is scaled to controls: 0 for no effect and ±100 for the full control effect; nearly all actives have a fitted effect of over 80% in size
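ATPase read-out: TR-FRET ADP immunoassay (anti-ADP Eu cryptate vs ADP-d2), ex 320 nm, em 590/665 nm; signal drops as ADP forms. Enzyme 25 nM, ATP 10 uM, 30 min at 37°C after 10 min compound preincubation.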
* = called active by the depositor; i = inactive; ? = inconclusive; . = no result given; [ ] = another dose, or the depositor's remark. Unless noted, calls follow the shape of the dose curve; as a rule, active = well fitted curve in the direction sought with a large enough effect; inconclusive = small, poorly fitted or top-dose-only effect, or another doubt; inactive = no such curve, though single readings can be large; an effect the other way counts as inactive or inconclusive.

SMILES	Glioma ERSR ind	CCT modulator	GLS inh	IDH1 R132H inh	pAkt inh	MmCpn inh
Cc1ccc(OCCn2cc(C#N)c3ccccc32)cc1	-1.1%	1.8	-0.4%	6.9%	-105.9%*	1.9%
Cc1[nH]c2ccccc2c1CCCO	-4.6%	-0.4	-4.1%	-9.2%	i	-1.1%
Cc1cc(S(=O)(=O)NC2CCCCC2)ccc1OCC(=O)N1CCOCC1	9.5%	-67.4*	1.3%	9.3%	i	-0.6%
C=C(C)C(=O)Nc1cccc(C2=NOC3(C2)C[C@@H](C(N)=O)N(C(=O)CC(c2ccccc2)c2ccccc2)C3)c1 (some centres not stated)	-0.2%	-1.8	11.2µM*	-0.3%	i	1.2%
Cc1ccc(S(=O)(=O)N2CCN(c3cc4c(cc3[N+](=O)[O-])n(C)c(=O)n4C)CC2)cc1	-2.3%	-54.2*	15.1%	8.3%	i	2.1%
Cc1ccc(O)c(CO)n1	-1.8%	-1.3	-6.7%	0.9%	i	-1.7%
O=C(NNC1CC(=O)N(c2ccc(Br)cc2)C1=O)c1cccnc1 (configuration not stated)	-1.9%	2.1	-16.6%	-7.2%	i	0.3%
CO/N=C(/C(=O)N[C@@H]1C(=O)N2C(C(=O)OC(C)OC(C)=O)=C(COC(N)=O)CS[C@H]12)c1ccco1 (some centres not stated)	-2.9%	.	0.4%	.	.	.
Cc1nc2scc(-c3ccccc3)c2c(=O)n1N=C1C=CC(=O)C=C1	-12.2%	-3.6	3.16µM*	1.3%	i	1.5%
CCCC(c1nnnn1CCC(C)C)N1CCC(C(N)=O)CC1 (configuration not stated)	-1.8%	-1.1	6.0%	-3.1%	i	-0.7%
CCOc1ccc(CCNC(=O)CCCn2c(=O)c3cccn3c3cccnc32)cc1OCC	-1.2%	-85.8*	-1.0%	8.0%	.	1.5%
COc1ccc([C@@H]2CC=C(C(=O)O)[C@H](c3ccccc3)N2S(=O)(=O)c2ccccc2C)cc1	-3.6%	-49.3*	40.4%	-12.1%	i	-0.6%
COC(=O)c1cc(S(=O)(=O)Nc2nn(C)c3ccccc23)oc1C	-2.3%	-42.8*	-6.8%	4.0%	i	2.2%
COc1ccccc1Nc1n[nH]c(=S)s1	-2.5%	-0.8	10µM*	-1.9%	i	-2.6%
Cn1c2ccccc2c(=O)c2c(=O)n(-c3ccc(F)cc3)c(-c3cccs3)nc21	-3.6%	-2.5	6.5%	-16.0%	i	-5.0%
COC(=O)c1ccc(NC(=O)CSC2=Nc3ccccc3C3CC=NN23)cc1 (configuration not stated)	-3.7%	-1.8	14.1µM*	2.8%	i	0.7%
CC(C)(S)C(=O)N[C@H](CS)C(=O)O	-1.2%	.	-10.0%	.	.	.
COC(=O)c1c(-c2ccc(SC)cc2)sc2ccc(OC)cc12	2.4%	-5.7	0.5%	-1.2%[38.3 µM]	i	-10.7%
COc1ccc(CN2C(=O)c3cccnc3C2Nc2ccc(C)cc2)cc1 (configuration not stated)	-1.9%	-1.0	11.2%	0.4%	i	-14.1%
CSc1ccc2cc(CNCc3ccccc3F)c(N3CCCC(CO)C3)nc2c1 (configuration not stated)	-3.2%	.	.	.	.	.
Cc1ccc(C(=O)Nc2cnn(-c3ccc(C(=O)NCc4nc(-c5ccccc5)n[nH]4)cc3)c2)c(C)c1	-3.4%	.	.	.	.	.
CCOCCCNC(=O)C(c1ccc(OC)cc1)N(Cc1ccc2c(c1)OCO2)C(=O)c1ccccn1 (configuration not stated)	-1.6%	-14.9	-0.7%	-4.2%	i	1.0%
Cc1c2ccccc2cc[n+]1CCCS(=O)(=O)[O-]	-0.2%	-1.9	-1.3%	9.9%	i	-1.4%
COc1cc(CNCc2cc3cc(C)ccc3nc2-c2ccc(F)cc2)cc(OC)c1OC	2.5%	.	.	.	.	.
COc1ccc(CC(=O)Nc2nc(C)cs2)cc1	2.2%	-5.6	-1.9%	5.6%	i	-0.9%
SMILES	Glioma ERSR ind	CCT modulator	GLS inh	IDH1 R132H inh	pAkt inh	MmCpn inh
COc1cccc(NC(=O)CSc2ncnc3c2cnn3Cc2ccccc2)c1	-2.2%	-1.9	-1.9%	9.3%	i	-0.1%
CCS(CC)=NS(=O)(=O)c1ccc(NC(C)=O)cc1	-2.2%	-3.1	4.9%	-0.1%	-117.8%*	2.1%
O=S(=O)(c1ccc(NC(=S)N/N=C/c2ccc(N3CCOCC3)cc2)cc1)N1CCOCC1	-2.4%	-1.4	8.4%	0.1%	i	-5.6%
O=c1c2ccccc2sn1-c1ccccc1	-15.4%	0.0	4.47µM*	-4.6%	-106.7%*	-1.2%
COc1ccc(NC2CC(=O)N(c3cc([N+](=O)[O-])ccc3C)C2=O)cc1 (configuration not stated)	-1.1%	-11.4	7.08µM*	-4.1%	i	0.1%
COC(=O)c1c(-c2ccc(OC)cc2)sc2ccc(N3CCOCC3)cc12	1.6%	-0.5	8.1%	15.8%	i	50.1µM*
OC1(c2cccnc2)CCN(Cc2ccc3c(c2)CN(Cc2cccc(F)c2F)CCO3)CC1	-5.3%	.	.	.	.	.
CC(C)(C)n1nnnc1C(c1ccccc1)N1CCc2ccccc2C1 (configuration not stated)	-0.9%	-57.4*	-1.6%	-0.5%	i	-7.8%
CCN(CC)C(=O)c1sc2c(c1C)c(=O)n(-c1ccccc1)c(=O)n2Cc1cc(=O)n2ccccc2n1	-2.1%	.	-7.8%	-8.0%	.	.
CCCCC(=O)N1CCCC(c2nc3c(nnn3Cc3cc(C)ccc3C)c(=O)[nH]2)C1 (configuration not stated)	-1.6%	-3.6	10.7%	2.6%	-117.5%*	-0.2%
COc1ccc(CN2C[C@H](Sc3nc4ccccc4[nH]3)C[C@H]2C(=O)N(C)C)c2ccccc12	-4.9%	.	.	.	.	.
COc1ccc(-c2cccc(C(=O)Nc3cccc(C(=O)O)c3)c2)cc1	-5.8%	-78.6*	15.0%	-0.4%	i	1.3%
O=C(CCc1nc2ccccc2s1)N1CCOc2ccc(CN3CCc4sccc4C3)cc2C1	1.9%	.	.	.	.	.
COc1cccc(CN(C)C(=O)c2cnn(-c3ncc4c(n3)-c3ccccc3CCC4)c2C)c1	-5.0%	.	.	.	.	.
O=c1c2ccccc2sn1-c1cccc(Cl)c1	-5.2%	-0.9	7.94µM*	-5.0%	i	.
Cc1cnc(SCc2ccccn2)nc1C1CCCN(C(=O)c2cccc(-c3cccc(F)c3)c2)C1 (configuration not stated)	-4.9%	.	.	.	.	.
COC(=O)C1CCCCN1Cc1ccc2c(c1)CN(C(=O)c1csc(-c3cccs3)n1)CCO2 (configuration not stated)	-1.5%	.	.	.	.	.
O=C(NC1CCN(Cc2ccccc2)C1)c1cnn(-c2ncc3c(n2)-c2ccccc2CC3)c1C1CC1 (configuration not stated)	-3.0%	.	.	.	.	.
CCc1cc2c(=O)c(Oc3ccccc3F)c(C)oc2c(CN(C)C)c1O	-2.6%	-1.3	7.0%	5.9%	-103.7%*	-4.4%
Cc1[nH]c2ccccc2c1C(=O)CN1CCCCC1CCO (configuration not stated)	-5.6%	-0.6	0.3%	3.4%	-109.5%*	-0.2%
Cc1ccccc1-n1sc2cc(F)ccc2c1=O	-11.7%	0.7	?	-5.2%	i	1.2%
CCC(=O)N1CCc2cc(Br)cc(S(=O)(=O)CC(=O)OC)c21	-5.8%	1.5	-1.4%	-2.0%	-106.5%*	0.7%
O=C1/C(=C/c2cccnc2)Oc2cc(OS(=O)(=O)c3ccc(F)cc3)ccc21	-3.7%	-0.5	-3.2%	?	i	0.7%
